Rows were chosen to be rich in hits. Some 19% of all compounds tested hit in one or more screens of this group.
ELG1 repair inh: qHTS screen for small molecules that inhibit ELG1-dependent DNA repair in human embryonic kidney (HEK293T) cells expressing luciferase-tagged ELG1. HEK293T ELG1-luciferase reporter, luminescence, 16 h; DNA damage induced by 5-fluorouridine. Potency, µM (highest dose often 46.1 µM), without a hit: at the top dose activity change, negative = inhibition, actives largely listed as inhibitors. 330,000 tested, 2.3% active; also: potency is read from the fitted curve at half-maximal effect; nearly all actives have a fitted effect of over 55% in size
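DMSO vehicle served as the neutral condition. Each well held 2,000 cells given 5-fluorouridine plus compound; after 16 hr at 37 °C/5% CO2, ONE-Glo was added and luciferase measured 30 min later.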
HT1080NT lethal: qHTS for induction of synthetic lethality in tumor cells producing 2HG: qHTS for the HT-1080-NT fibrosarcoma cell line; HT-1080-NT fibrosarcoma viability, CellTiter-Glo ATP luminescence, 48 h; Potency, µM (series often up to 46.1 µM), for the others: top-dose activity, negative = less viability, hits mostly cytotoxic; 360,000 tested, 1.6% active;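 also: NT is the 2HG producing partner of a matched IDH1 knockdown line; potency is read from the fitted curve at half-maximal effect; 0% = DMSO-treated cells and -100% = media-only wells without cells; nearly all actives have a fitted effect of over 55% in size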
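HT-1080-NT fibrosarcoma cells (2HG-overproducing), 750 cells/well in RPMI with 5% FBS, dosed after 2 h and incubated 48 h at 37C. CellTiter-Glo luminescence normalized to DMSO and no-cell wells; concentration-response curves fitted and classed.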
DT40 TDP1 CPT: qHTS for Inhibitors of human tyrosyl-DNA phosphodiesterase 1 (TDP1): qHTS in cells in presence of CPT; 420,000 tested, 12% active; chicken DT40 Tdp1-/-;hTDP1 cells + 20 nM CPT, ATP luminescence, 48 h; Potency, µM (titrated, usually from 46.2 µM), for the others: at the highest dose activity change, negative = growth inhibition, actives largely listed as inhibitors; also: potency is read from the fitted curve at half-maximal effect; nearly all actives have a fitted effect of over 55% in size
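Cell growth measured by CellTiter-Glo luminescence after a minimum 48 h, 37 C compound exposure with 20 nM CPT in Tdp1-knockout DT40 cells stably expressing hTDP1, seeded 400/well; qHTS titration format.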
IL-1B inflam inh: qHTS for Inhibitors of Inflammasome Signaling: IL-1-beta AlphaLISA Primary Screen; 360,000 tested, 4.7% active; activity change, % at 57.5 µM; THP-1 LPS/ATP IL-1B secretion, AlphaLISA, 16 h; stronger effect = lower value; in the data active = activity change below about -50%; inconclusive = mostly about -30% to -49%
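THP-1 cells pretreated 1 hr with compounds (up to 57.5 uM final), then stimulated with LPS (250 ng/mL final) plus ATP (1.25 mM final); secreted IL-1B measured by AlphaLISA after 16 hr, decreased signal indicating inhibition.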
HT1080 IDH1KD tx: qHTS for induction of synthetic lethality in tumor cells producing 2HG: qHTS for the HT-1080-IDH1KD cell line | HT-1080 IDH1 knockdown viability, ATP luminescence, 48 h | AID 686971, 2013 | 360,000 tested, 2% active | Potency, µM (doses to about 46.1 µM), for inactives: at the top dose activity, negative = toxicity, usual class: cytotoxic;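 also: potency is read from the fitted curve at half-maximal effect; 0% = DMSO wells and -100% = cell-free medium wells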
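Cytotoxicity counter-line: IDH1KD HT-1080, 48 h, CellTiter-Glo. Curves classed by r2, magnitude and activity.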
TDP1 cell noCPT: qHTS for Inhibitors of human tyrosyl-DNA phosphodiesterase 1 (TDP1): qHTS in cells in absence of CPT | DT40 Tdp1-/- hTDP1 cells, no CPT, ATP luminescence, 48 h | Potency, µM (titrated, usually from 46.2 µM), for the others: at the highest dose activity change, negative = growth inhibition, hits mostly inhibitors | 420,000 tested, 15% active | AID 686978, 2013; also: potency is read from the fitted curve at half-maximal effect; nearly all actives have a fitted effect of over 55% in size
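Growth kinetics read by CellTiter-Glo luminescence after ≥48 hr at 37 °C. Cells: DT40 Tdp1-/- stably carrying human TDP1, 400 per well, compound exposure in the absence of CPT (DMSO vehicle).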
Numbers without * were called inactive; i = inactive; u = inconclusive; x = no result shown; [ ] = dose if it differs, or a comment. Unless noted, calls follow the shape of the dose curve; as a rule, active = well fitted curve in the direction sought with a large enough effect; inconclusive = small, poorly fitted or top-dose-only effect, or another doubt; inactive = no such curve, though single readings can be large; an effect the other way counts as inactive or inconclusive. Unless noted, % is scaled to controls: 0 for no effect and ±100 for the full control effect.

SMILES	ELG1 repair inh	HT1080NT lethal	DT40 TDP1 CPT	IL-1B inflam inh	HT1080 IDH1KD tx	TDP1 cell noCPT
O=C(CNCc1ccccn1)Nc1ccc([N+](=O)[O-])cc1C(=O)Nc1ccccc1F	23µM*	-15%	u	40	-19%	u
COc1ccc(C2C(=O)N(C3CCC(C)CC3)CC(=O)N2C2CCCC2)cc1OC (configuration not stated)	x	x	2%	x	x	-4%
CC(=O)Nc1cccc(NC(=O)C2CCCO2)c1 (configuration not stated)	x	4%	-1%	16	2%	10%
Cc1cc(C(=O)CN2C(=O)NC(C)(c3ccc(F)c(F)c3)C2=O)c(C)n1C1CC1 (configuration not stated)	x	-10%	7.3µM*	28	3%	5.8µM*
Cc1ccc(S(=O)(=O)N(C)c2ccc3c(c2)C(=O)c2ccccc2-3)cc1	x	0%	16µM*	33	1%	u
NC(=O)c1c(-c2ccccc2)oc2ccc(O)cc12	u	-5%	-23%	0	6%	-14%
O=C(NCc1cccc(F)c1F)C1CCC(=O)N(C2CCCCCC2)C1 (configuration not stated)	3%	1%	-3%	3	1%	3%
O=c1c2c3c(sc2n(Cc2ccccc2F)c(=O)n1-c1ccc(Cl)cc1)CCCC3	x	x	-8%	x	x	4%
C=C1C(=O)[C@]23C[C@H]1CCC2[C@]1(C)CCC[C@@](C)(C(=O)O)C1C[C@@H]3O (some centres not stated)	x	4.1µM*	1.5µM*	-121*	2.3µM*	1.6µM*
C=CCn1c(COc2ccccc2)nc2ccccc21	u	3%	u	-13	8%	23µM*
COCCCNC(=O)/C(C#N)=C/c1c(N2CCN(c3cccc(Cl)c3)CC2)nc2c(C)cccn2c1=O	23µM*	3%	u	-66*	1%	u
CCC(=O)OCc1cc(=O)n2nc(C3CC3)sc2n1	x	x	-18%	x	x	-23%
COc1cc([N+](=O)[O-])ccc1NC(=O)NCc1ccccn1	14%	18%	0%	u	15%	21%
Cc1noc(C)c1C(=O)N1CCC[C@@]2(CCN(C(=O)NC(C)C)C2)C1	x	x	4%	x	x	0%
COc1ccccc1C1CN(Cc2cn(C)nc2C)Cc2ccccc2O1 (configuration not stated)	x	x	12%[9.04 µM]	x	x	-28%
O=C(CNc1cc([N+](=O)[O-])ccc1NCCO)Nc1cccc(S(=O)(=O)N2CCCCC2)c1	u	-4%	u	-21	-1%	u
CCCCN(CC)CCCNC(=O)c1cc2c(=O)n(C)c3ccccc3c2n1C	u	-5%	u	-73*	-21%	u
OC[C@H]1O[C@H](n2cnc3c(NC4CCCC4)nc(Cl)nc32)[C@@H](O)[C@@H]1O	x	x	2%	x	x	-3%
Cc1ccc(C(=O)NCc2ccco2)cc1S(=O)(=O)N1CCCC1	-3%	12%	u	-10	-5%	-4%
O=C(c1ccccc1C(F)(F)F)N1CCN(S(=O)(=O)c2ccccc2)CC1	21µM*	8%	2%	-7	4%	-7%
CCn1c(=O)c(CCC(=O)N2CCN(c3ccccn3)CC2)c(C)c2c(C)nn(-c3ccccc3)c21	16µM*	u	16µM*	0	20%	21µM*
CC(NC(=O)CCNC(=O)c1ccc(C(C)(C)C)cc1)c1ccccc1 (configuration not stated)	-10%	16%	u	-4	4%	u
CCOC(=O)CCN1C(=O)c2ccccc2Sc2ncccc21	2%	13%	-11%	13	13%	-24%
CCOC(=O)c1[nH]c2ccc(OCC)cc2c1NC(=O)CN1CCN(c2ccccc2)CC1	u	6%	21µM*	-19	-2%	u
CCCc1nc2ccc(NC(=O)c3cccs3)cc2c(=O)n1Cc1ccccc1Cl	u	8%	u	-14	17%	16µM*
SMILES	ELG1 repair inh	HT1080NT lethal	DT40 TDP1 CPT	IL-1B inflam inh	HT1080 IDH1KD tx	TDP1 cell noCPT
CC1(C)COC(c2ccc3c(c2)OCO3)OC1	x	-2%	9%	15	8%	-9%
Cc1ccc(N2C(=O)NC(NS(=O)(=O)c3ccccc3)(C(F)(F)F)C2=O)cc1C (configuration not stated)	0%	3%	8%	14	-16%	5%
COc1cc(-c2cc(-c3nnco3)c3ccccc3n2)cc(OC)c1OC	u	-16%	u	u	-17%	7.3µM*
O=c1cc(N2CCCCC2)c(-c2ccccc2)nn1Cc1ccc(Cl)cc1Cl	-9%	u	u	-2	u	18µM*
O=C1C2C3C=CC(CO)(O3)C2C(=O)N1c1ccccc1-c1ccccc1 (configuration not stated)	6%	3.2µM*	2.6µM*	-82*	1.6µM*	4.1µM*
COc1cc([N+](=O)[O-])ccc1NC(=O)Nc1ccc2c(c1)OCCO2	4%	17%	u	x	9%	u
Cc1ccc2oc(=O)c3cc(C(=O)NCCCN4CC(C)CC(C)C4)sc3c2c1 (configuration not stated)	u	3%	u	-83*	16%	u
CCOC(=O)C1=C(C)NC(=O)NC1c1c(OC)ccc2ccccc12 (configuration not stated)	-2%	1%	-10%	51	1%	-13%
CC1=C(C(=O)N2CCOCC2)CC(CC(=O)NCc2cccs2)C(=O)N1Cc1ccc(C(C)(C)C)cc1 (configuration not stated)	x	-2%	15µM*	22	1%	u
COc1ccc(-c2cc(C(=O)N3CCN(c4cccc(C)c4C)CC3)c3ccccc3n2)cc1OC	u	-13%	u	-9	-24%	13µM*
Cc1cc(C(=O)N/N=C/c2cc(Br)ccc2OC(=O)c2ccc(Br)cc2)n[nH]1	-14%	x	x	x	x	x
